Consider seven molecules from PubChem BioAssay (NCATS).

Assay [1] is described as follows: Cellular Toxicity (caspase-3) MRC-5 (AID 659).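 Also: 0% = DMSO basal and 100% = 10 µM staurosporine.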 Put shortly:
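MRC-5 human normal lung fibroblasts, 1500 cells/well, treated 16 h at 37 °C in complete medium. Caspase 3/7 measured by Caspase-Glo luminescence after 1 h at room temperature. Normalized to DMSO and 10 uM staurosporine; AC50 from Hill fit.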

The nature of assay [2]: Cellular Toxicity (caspase-3) SK-N-SH (AID 661).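 Also: 0% = DMSO basal and 100% = 10 µM staurosporine.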 An outline of the steps:
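SK-N-SH human neuroblastoma cells (1500/well) were treated with compounds for 16 hr at 37 °C in complete medium; caspase 3/7 activity was read by Caspase-Glo luminescence. AC50 came from Hill fits of data normalized to DMSO and 10 uM staurosporine.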

Assay [3] is described as follows: Cellular Toxicity (caspase-3) H-4-II-E (AID 663).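 Also: 0% = DMSO basal and 100% = 100 µM tamoxifen.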 Put shortly:
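Rat hepatoma H-4-II-E cells (1500/well) plated 5 hr, then exposed to compound titrations for 16 hr at 37 °C. Caspase-Glo 3/7 luminescence read after 20 min at RT; data normalized to DMSO and 100 uM tamoxifen, AC50 from Hill fits.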

The nature of assay [4]: Cellular Toxicity (caspase-3) N2a (AID 665).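 Also: compound exposure lasted 16 h at 37 °C before readout.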 Put shortly: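 Mouse N2a neuroblastoma cells (1500/well) were treated with compounds for 16 h at 37 °C, then caspase-3/7 activity was read by Caspase-Glo luminescence after 1 h at room temperature. Data were normalized to DMSO and 10 uM staurosporine; AC50 from Hill fits.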
Assay [5] is described as follows: Cellular Toxicity (caspase-3) NIH 3T3 (AID 666).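 Also: caspase signal read after 16 h compound exposure; 0% = DMSO basal and 100% = 100 µM tamoxifen stimulation.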 An outline of the steps: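 Mouse NIH 3T3 fibroblasts (1000 cells/well) were treated with compound for 16 hr at 37°C in complete medium; caspase-3/7 activity was read by Caspase-Glo luminescence. Normalized to DMSO and 100 uM tamoxifen; AC50 from Hill fits.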
A short description of assay [6]: Cellular Toxicity (caspase-3) Renal Proximal Tubule (AID 667).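 Also: cells exposed to compound for 16 hours at 37 °C before detection; 0% = DMSO basal and 100% = 10 µM staurosporine.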 An outline of the steps: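 Primary rat proximal tubule cells, 1000/well, 5 h plating at 37 °C, then compound 16 h at 37 °C. Caspase-Glo 3/7 reagent, 1 h RT, luminescence. Normalized to DMSO (basal) and 10 uM staurosporine (100%); Hill-fit AC50.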
In assay [7] the target is Cytochrome P450 3A4 (Homo sapiens) (UniProt P08684). The assay is described as follows: qHTS Assay for Inhibitors and Substrates of Cytochrome P450 3A4 (AID 884). Also: nearly all actives have a fitted effect of over 50% in size. Also: potency is read from the fitted curve at half-maximal effect. An outline of the steps: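 20 nM human CYP3A4 with 25 uM Luciferin-PPXE (at KM) in 200 mM KPO4, preincubated 10 min with compound; NADPH regeneration started a 60 min RT reaction. Luciferin detected by luminescence, normalized to 57 uM ketoconazole as full inhibition.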
Sequence of Cytochrome P450 3A4 (Homo sapiens) (P08684 whole entry, looked up): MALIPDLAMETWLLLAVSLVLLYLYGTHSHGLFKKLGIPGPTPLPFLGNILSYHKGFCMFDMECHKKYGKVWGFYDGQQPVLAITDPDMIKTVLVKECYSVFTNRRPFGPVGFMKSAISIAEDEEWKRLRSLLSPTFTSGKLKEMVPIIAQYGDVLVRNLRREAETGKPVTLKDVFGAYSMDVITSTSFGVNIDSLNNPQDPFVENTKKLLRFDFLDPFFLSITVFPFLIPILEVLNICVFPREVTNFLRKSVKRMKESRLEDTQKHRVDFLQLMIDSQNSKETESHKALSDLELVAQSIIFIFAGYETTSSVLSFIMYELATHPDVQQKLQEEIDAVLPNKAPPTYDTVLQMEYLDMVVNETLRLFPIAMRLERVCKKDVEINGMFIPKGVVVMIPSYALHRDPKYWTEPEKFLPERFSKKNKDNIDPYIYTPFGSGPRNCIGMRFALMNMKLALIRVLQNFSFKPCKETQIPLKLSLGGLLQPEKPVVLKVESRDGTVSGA
In general terms: qHTS replaces the single test concentration by a dilution series.

Assay [8] is described as follows: MultiTox-Fluor Cytotoxicity Assay - LYMP1-001 - Dead Cells (AID 946).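 Also: 0% = DMSO and 100% = tetraoctylammonium bromide.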 An outline of the steps:
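In this qHTS, 15 uM tetraoctylammonium bromide defined 100% and DMSO defined basal activity. Lymphoblastoid cells (LYMP1-001, 2500 per well) received compound for 16 hr at 37 C before a fluorogenic dead-cell substrate readout at 485/520 nm.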

A short description of assay [9]: MultiTox-Fluor Cytotoxicity Assay - LYMP1-001 - Live Cells (AID 947).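 Also: 0% = DMSO only and full inhibition = tetraoctylammonium bromide control.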
Assay [10] is described as follows: Cell Viability - LYMP1-002 - Assay at 16 hr (AID 948).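 Also: 0% = DMSO alone and full effect = 92 µM tetraoctylammonium bromide.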 Put shortly: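 Human lymphoblastoid cells (LYMP1-002), 2500/well, were preincubated 5 hr at 37 C, then exposed to compounds for 16 hr at 37 C in complete medium. Cellular ATP was read by CellTiter-Glo luminescence after 30 min at room temperature; AC50 from Hill fits.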
The nature of assay [11]: MultiTox-Fluor Cytotoxicity Assay - LYMP1-002 - Live Cells (AID 955). Also: % is scaled to controls: 0 for no effect and ±100 for the full control effect. Put shortly:
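Human lymphoblastoid LYMP1-002 cells, 2500/well in complete medium, rested 5 hr at 37 C, then exposed to compounds for 16 hr at 37 C. Live-cell protease cleavage of GF-AFC read by fluorescence (Ex/Em 405/510) after 60 min at room temperature; AC50 from Hill fits.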

Assay [12] is described as follows: MultiTox-Fluor Cytotoxicity Assay - LYMP1-003 - Dead Cells (AID 961).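 Also: 0% = DMSO and 100% = tetraoctylammonium bromide; nearly all actives have a fitted effect of over 70% in size.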 An outline of the steps: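 Acute toxicity is scored as increased dead-cell protease activity in human lymphoblastoid LYMP1-003 cells after 16 h compound exposure in complete culture medium. Activity is normalized to DMSO basal and 15 uM tetraoctylammonium bromide as full response.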
Assay [13] is described as follows: MultiTox-Fluor Cytotoxicity Assay - LYMP1-003 - Live Cells (AID 962).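 Also: 0% = DMSO only and full loss = 92 µM tetraoctylammonium bromide; cytotoxic hits lower the live-cell protease signal.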 Put shortly: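 LYMP1-003 human lymphoblastoid cells (2500/well) in complete medium were preincubated 5 hr at 37 C, then exposed to compounds for 16 hr at 37 C. Live-cell protease cleavage of GF-AFC read by fluorescence (Ex/Em 405/510); AC50 from Hill fits.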
A short description of assay [14]: Cell Viability - LYMP1-003 - Assay at 24 hr (AID 963).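 Also: plate controls were DMSO only for no effect and tetraoctylammonium bromide positive control for full effect.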 An outline of the steps: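 Human lymphoblastoid LYMP1-003 cells (2500/well) were rested 5 hr at 37 C, then exposed to compounds in complete medium for 24 hr at 37 C. Cellular ATP was quantified by CellTiter-Glo luminescence, and AC50 values came from Hill fits of concentration-response data.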
A short description of assay [15]: Cell Viability - LYMP2-003 (AID 965).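 Also: cells exposed to compounds for 24 h before reading; 0% = DMSO only and full effect = 92 µM tetraoctylammonium bromide; nearly all actives have a fitted effect of over 50% in size.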 An outline of the steps:
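Human lymphoblastoid cells (2500/well) were pre-incubated 5 hr at 37 C, then exposed to compounds over a concentration range for 24 hr at 37 C. Intracellular ATP was read by CellTiter-Glo luminescence; AC50 came from Hill-equation fits.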

Assay [16] is described as follows: Cell Viability - LYMP2-004 (AID 966).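 Also: plate controls were DMSO only for no effect and tetraoctylammonium bromide control for full effect; nearly all actives have a fitted effect of over 65% in size.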 An outline of the steps:
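Human lymphoblastoid cells (2500/well) in complete medium were treated with compounds for 24 hr at 37 C, then intracellular ATP was measured by CellTiter-Glo luminescence. AC50 values came from Hill-equation fits of concentration-response data.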

Assay [17] is described as follows: qHTS assay for small molecule antagonists of the retinoid-related orphan receptor gamma (ROR-gamma) signaling pathway - cell viability counter screen (AID 720652; active = well fitted curve in the direction sought with a large enough effect in the repeat runs; an effect the other way counts as inactive or inconclusive;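 also: CHO reporter cells with doxycycline-induced ROR-gamma expression; series mostly up to about 92 µM; compound exposure lasted 16 hr before ATP read; % is scaled to controls: 0 for no effect and ±100 for the full control effect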). An outline of the steps:
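Counter screen in CHO cells carrying TET-inducible ROR-gamma and an ROR response element-luciferase reporter; cells plated 5 hr, compound pinned, doxycycline added, then 16 hr at 37 C. Viability read as intracellular ATP by CellTiter-Glo luminescence.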

Assay [18] can be described thus: qHTS assay for small molecule agonists of the antioxidant response element (ARE) signaling pathway measured by Nrf2-dependant transcriptional activity - cell viability counter screen (AID 720653; active = well fitted curve in the direction sought with a large enough effect in the repeat runs; an effect the other way counts as inactive or inconclusive; also: % is scaled to controls: 0 for no effect and ±100 for the full control effect). Particulars: ARE-bla HepG2 viability, CellTiter-Glo ATP luminescence, 16 h; max response: hits give low values. An outline of the steps:
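ARE-bla HepG2 cells treated with compounds for 16 h at 37C; this counter screen measures viability as intracellular ATP by CellTiter-Glo luminescence after 30 min at room temperature.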

A short description of assay [19]: qHTS assay for cell viability of HEK293 cells (AID 743288). Also: % is scaled to controls: 0 for no effect and ±100 for the full control effect; nearly all actives have a fitted effect of over 50% in size. Particulars: ATP luminescence (CellTiter-Glo), 18 h; max response: hits give low values. Put shortly: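 Parental HEK293 cells were seeded at 2,000 cells/well, rested at least 5 h at 37 C, then exposed to compounds in DMSO for 18 h at 37 C. Viability was read as ATP-dependent luciferase luminescence after 30 min at room temperature.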

Assay [20] can be described thus: qHTS assay for cell viability of the p53RE-bla HCT-116 cell line (AID 743292). Also: % is scaled to controls: 0 for no effect and ±100 for the full control effect; nearly all actives have a fitted effect of over 55% in size. Put shortly:
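Readout: CellTiter-Glo luminescence after 30 min RT. Treatment: compounds in DMSO, 16 h, 37 C. Cells: CellSensor p53RE-bla HCT-116, 4,000/well, preincubated 5 h.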

Several values for one entry are separate records, joined by “and”; a condition that tells them apart may be missing. Equal values may be shown once. Unmarked numbers belong to inactive results. Records with an inconclusive call do not appear. Activity calls are given as the source filed them. Unless noted, calls follow the shape of the dose curve; as a rule, active = well fitted curve in the direction sought with a large enough effect; inconclusive = small, poorly fitted or top-dose-only effect, or another doubt; inactive = no such curve, though single readings can be large; an effect the other way counts as inactive or inconclusive.

`CC(=O)/C=C/c1ccccc1`: the outcome in assay [1], in assay [2], in assay [3], in assay [4], in assay [5] and in assay [6] was inactive. The result in assay [9], in [10], in assay [11], in assay [13], in assay [14] and in assay [15] was inactive. In addition, the molecule was called inactive in [16], in [17] and in assay [20]. In addition, the Potency entry in assay [7], in assay [8] and in [12] was “inactive” throughout. For the same molecule, the max response is -6.98% in assay [18] and -4.92% in assay [19].

As for `Brc1c(Br)c(Br)c2n[nH]nc2c1Br`, the Potency in assay [7] was 3160 nM (active).

`COC1=CC(=O)OC(CCc2ccc3c(c2)OCO3)C1` (stereo not given): the molecule was classed as inactive in assay [1], in [2], in assay [3], in assay [4], in assay [5] and in assay [6]. Moreover, the call in assay [9], in assay [10], in [11], in assay [13], in assay [14] and in [15] was inactive. In addition, the molecule was called inactive in assay [16], in assay [17] and in assay [20]. In addition, in assay [7], the Potency is 2000 nM (active). Further, the Potency result in [8] and in assay [12] was “inactive” in each case. Moreover, the max response in [18] was -4.13%; in assay [19] it was -5.17%.

With `c1ccc(Nc2ccc3ccccc3c2)cc1`, the molecule was called inactive in [1], in assay [2], in assay [3], in assay [4], in assay [5] and in assay [6]. Further, the result in assay [9], in assay [10], in assay [11], in assay [13], in [14] and in assay [15] was inactive. Besides, the result in [16], in assay [17] and in assay [20] was inactive. Moreover, the Potency entry in assay [8] and in assay [12] was “inactive” throughout. For the same molecule, the max response was -8.38% and -2.45% in assay [18]; -12% and -13.2% in [19].

For the molecule `CCOC(=O)c1ccccc1N`, the molecule was classed as inactive in [1], in assay [2], in [3], in [4], in [5] and in assay [6]. For the same molecule, the molecule was called inactive in assay [9], in [10], in assay [11], in assay [13], in assay [14] and in assay [15]. The outcome in assay [16], in [17] and in assay [20] was inactive. Besides, the Potency entry in assay [7], in assay [8] and in [12] was “inactive” throughout. Further, the max response is 3.82% in [18] and -8.89% in assay [19].

As for `c1ccc2c(c1)-c1cccc3cccc-2c13`, the molecule was classed as inactive in assay [1], in assay [2], in assay [3], in [4], in assay [5] and in assay [6]. Further, the call in [9], in assay [10], in assay [11], in assay [13], in assay [14] and in assay [15] was inactive. The molecule was called inactive in assay [16], in [17] and in [20]. Further, the Potency result in assay [7], in [8] and in assay [12] was “inactive” in each case. The max response is -12% and 0.837% in assay [18]; -24.1% and 3.9% in assay [19].

Consider `Oc1ccccc1Cl`, for which the molecule was classed as inactive in assay [1], in [2], in [3], in assay [4], in assay [5] and in assay [6]. The result in assay [9], in [10], in [11], in [13], in [14] and in [15] was inactive. For the same molecule, the result in assay [16], in [17] and in assay [20] was inactive. Besides, the Potency result in [7], in assay [8] and in [12] was “inactive” each time. For the same molecule, the values for the max response in assay [18] and in assay [19] were -1.76% and -13.2%, respectively.
